# A selection: hits, their analogues and other compounds. The true share with any hit is near 2.8%.
# zVAD death inh: inhibitors of zVAD-triggered necroptosis, primary screen, L929 cells. viability rescue, % at 10 µM. L929 zVAD necroptosis rescue, ATP luminescence, 24 h; with zVAD 60 µM. AID 1377, 2008. hit rate 0.38% among 220,000;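 active = activation, scaled between plate controls, above about 75%, limit read from the data; inactive = activation under that limit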;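 also: 0% = zVAD with DMSO and 100% = DMSO alone without zVAD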
# TNF necrop inh: inhibitors of TNF-alpha triggered necroptosis, primary screen, cell-based, Jurkat FADD-/-, single concentration. AID 463075, 2010. activation (protection from cell death), % at 10 µM. Jurkat FADD-/- TNF necroptosis rescue, ATP luminescence, 24 h; 0 = TNF only, 100 = no-TNF cells. hit rate 0.068% among 220,000;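 active = activation, meaning protection from cell death, of at least 50% relative to plate controls; inactive = activation below 50%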;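 also: necroptosis triggered by 40 ng/mL TNF-alpha added together with compound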
# Mcl-1 Bim block: inhibitors of Bim peptide binding to Mcl-1, primary screen, biochemical, bead-based flow cytometry, multiplex | Bim peptide-Mcl-1 binding | inhibition, % at 10 µM | hit rate 0.1% among 190,000; in the data active = inhibition above about 40%;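 also: 0% = no compound tracer wells and 100% = peptide blocker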
# Target sequence (Q07820 whole entry, looked up): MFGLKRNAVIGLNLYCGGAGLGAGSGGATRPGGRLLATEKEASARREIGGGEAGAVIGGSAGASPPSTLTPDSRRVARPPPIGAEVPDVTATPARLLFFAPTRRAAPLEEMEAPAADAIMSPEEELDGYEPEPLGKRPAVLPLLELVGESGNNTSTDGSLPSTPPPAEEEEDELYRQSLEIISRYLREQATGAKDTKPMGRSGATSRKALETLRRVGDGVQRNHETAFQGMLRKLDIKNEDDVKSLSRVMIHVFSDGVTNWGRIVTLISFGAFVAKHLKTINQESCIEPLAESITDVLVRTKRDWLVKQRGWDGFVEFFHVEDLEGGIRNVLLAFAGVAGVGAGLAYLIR
# m-calpain inh: inhibitors of pig calpain II, primary screen, biochemical, fluorogenic peptide substrate, 1536-well; purified calpain II, 30 min; inhibition, % at 16 µM; hit rate 0.37% among 220,000; AID 1236, 2008;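 active = inhibition above about 50%, limit read from the data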
# Mcl1-Bid inh: Mcl-1/Bid binding inhibitors, primary screen, biochemical, TR-FRET, 1536-well; Induced myeloid leukemia cell differentiation protein Mcl-1 (Homo sapiens), Q07820; TR-FRET Mcl-1/Bid-Dy647 peptide binding; inhibition, % at 21.7 µM; hit rate 0.97% among 220,000; AID 1021, 2008;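 active = compounds that cut the binding signal by more than half at the single screening dose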;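 also: His-tagged Mcl-1 with europium anti-His antibody binding Bid BH3 peptide; 0% = Mcl-1 plus peptide wells and 100% = peptide-only wells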
# Mcl1-Noxa inh: Mcl-1/Noxa binding inhibitors, primary screen, biochemical, TR-FRET, 1536-well; AID 1022, 2008; Induced myeloid leukemia cell differentiation protein Mcl-1 (Homo sapiens), Q07820; hit rate 1.5% among 220,000; inhibition, % at 21.7 µM; TR-FRET Mcl-1/Noxa peptide binding, 2 h;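 active = compounds that cut the protein-peptide binding signal by more than 50% relative to plate controls in a single-dose test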;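 also: His-tagged Mcl-1 with rhodamine Noxa BH3 peptide and terbium anti-His antibody; 0% = Mcl-1 plus Noxa peptide wells and 100% = peptide-only wells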
# * marks the source's active call; other numbers are inactive results; · = not tested or not shown.
SMILES,zVAD death inh,TNF necrop inh,Mcl-1 Bim block,m-calpain inh,Mcl1-Bid inh,Mcl1-Noxa inh
COc1ccc(NS(=O)(=O)c2cccc(NC(=O)CCS(=O)(=O)c3ccccc3)c2)cc1,0,2,-4,-6,-13,19
O=C(O)c1cccc(N2C(=O)c3cccc(Oc4ccc(Cl)cc4)c3C2=O)c1,1,1,0,-5,0,15
O=C(Nc1ccccn1)C(NS(=O)(=O)c1cccc2nsnc12)c1ccccc1 (centres undefined),0,0,0,14,-3,-3
Cc1cc2ncn(/N=C/c3ccc([N+](=O)[O-])s3)c2cc1C,27,-13,-1,-6,26,87*
COc1ccc(N(CC(=O)N2CCC(Cc3ccccc3)CC2)S(C)(=O)=O)cc1,1,1,0,22,-4,1
COc1cccc(-n2c(SCc3cc(=O)oc4cc(O)c(O)cc34)nc3ccccc3c2=O)c1,1,2,-1,-37,-64,100*
COc1cc(N2CCCC2)c(OC)cc1/C=C(/C#N)c1ccc(F)cc1,0,-1,-9,-10,-5,72*
CSC1=N/C(=C\c2ccccc2F)C(=O)S1,0,-4,1,-107,100*,92*
COc1cc(C2Nc3cccc4cccc(c34)N2)ccc1OC(C)=O,0,-9,12,-242,-1,69*
COCCCNC(=O)C1CCN(C(=O)Nc2ccc(Cl)cc2)CC1,0,-1,-6,-27,-7,22
CCN(CC)c1ccc(-c2n[nH]c(=S)n2-c2ccccc2)cc1,2,-3,-7,-83,-50,22
O=[N+]([O-])c1cc(/C=N/Nc2nc3ccccc3[nH]2)c(O)cc1O,8,-11,0,2,-131,75*
CC1=Nc2ccccc2N=C(NC(=O)CN2CCN(c3ccccc3)CC2)C1c1ccccc1 (centres undefined),1,3,0,57*,-12,12
Cc1cccc(NC(=O)Nc2cccc(C)n2)n1,2,-1,-7,-9,-30,-4
O=c1c2ccccc2sn1-c1ccc(S(=O)(=O)N2CCCCC2)cc1,0,-4,·,·,·,·
C=CCNc1nc(-c2cc3ccccc3o2)cs1,1,2,0,18,55*,19
CCOc1ccccc1N/C(=C(/C(Cl)=C(Cl)Cl)[N+](=O)[O-])n1cncn1,0,0,-3,-32,61*,42
Cn1c(CCN2CCN(c3ccccc3)CC2)nc2cc(NC(=O)c3ccco3)ccc21,0,-1,-5,-12,-33,3
Fc1cccc(Cl)c1CSc1ccc(-c2cccnc2)nn1,-1,-2,-3,64*,10,17
CCOC(=O)N1CCC(n2c(SCC(=O)c3ccccc3)nc3ccsc3c2=O)CC1,0,-2,0,7,65*,-203
COc1ccc(NC(=O)c2ccccc2NC(=O)CSc2ccc(Cl)cc2)cc1,0,-1,1,18,-33,-1
O=C(CSc1nnc2c3ccccc3c3ccccc3c2n1)Nc1ccccc1,0,-7,-3,-223,-51,13
COc1cc2c(cc1OC)CN(S(C)(=O)=O)CC2,-1,0,10,-24,-16,-1
O=C(CCS(=O)(=O)c1cccs1)Nc1ccc(C(=O)NC2CCCC2)cc1,13,0,4,-14,-22,3
COc1cc(/C=C/C(=O)OCC(=O)Nc2cc(C)c(C)cc2[N+](=O)[O-])ccc1O,1,1,·,7,41,93*
SMILES,zVAD death inh,TNF necrop inh,Mcl-1 Bim block,m-calpain inh,Mcl1-Bid inh,Mcl1-Noxa inh
Cc1ccc(-c2ccc(/C=N/NC(=S)Nc3ccccc3)o2)cc1[N+](=O)[O-],1,-9,-3,-22,-121,-33
Cc1cc(/C=C(/C#N)c2nc3ccccc3[nH]2)c(C)n1-c1ccccc1C(=O)O,0,1,0,10,-64,31
CC12CN3CC(C)(CN(C1)C3c1ccccc1Cl)C2O (centres undefined),1,-1,-2,-22,-3,88*
CC(C)(C)NC(=O)c1ccc(Sc2ccccc2)c([N+](=O)[O-])c1,0,-1,0,54*,-16,-5
CC(NS(=O)(=O)c1cccc(Cl)c1)C(=O)N(C)C1CCN(C)CC1 (centres undefined),4,0,1,9,-14,53*
Nc1cc2nsnc2cc1Br,1,-16,0,25,-44,61*
O=C(NCc1ccc(F)cc1)C1CCN(c2cnccn2)CC1,1,16,0,-54,-35,14
COc1cc(/C=N/NC(=O)c2ccc(CSc3nncn3C)cc2)cc(OC)c1O,8,0,0,-22,-34,55*
O=C(Nc1nc2ccc([N+](=O)[O-])cc2s1)c1c(F)cccc1F,4,1,-4,-11,-3,12
CC(=O)Nc1ccc(C2=NNC(=Nc3cccc(S(=O)(=O)N(C)C)c3)SC2)cc1,2,2,0,-102,-18,96*
CN1CCN(c2ccc(S(=O)(=O)N3CCCCC3)cc2NC(=O)c2ccc(C#N)cc2)CC1,0,2,-31,-16,-39,9
CCn1c2ccccc2c2cc(NC(=O)c3ccc(=O)oc3)ccc21,2,-5,·,-65,10,40
CCn1c2ccccc2c2cc(/C=N/NC(=O)c3cc(O)cc(O)c3)ccc21,73,2,-2,-85,-13,63*
O=C(Nc1ccccc1)c1[nH]ncc1[N+](=O)[O-],1,-1,-2,4,-13,2
CCCCC1=CC2=CC(=O)C(C)(OC(=O)c3cnc4ccccc4n3)C(=O)C2=CO1 (centres undefined),0,-1,·,-38,-17,62*
Cc1onc(-c2ccccc2)c1C(=O)NC(=S)Nc1sc2c(c1C#N)CCCC2,-1,2,-4,14,7,44
N=C(N)SCP(=O)(c1ccccc1)c1ccccc1,16,-3,·,-13,56*,9
O=C(NCc1ccco1)c1cc(-c2ccccc2)nc2ccccc12,0,-1,-2,13,-12,9
COc1ccc(-c2nc(=S)c3c([nH]2)Oc2ccc(C)cc2C3)cc1O,-1,-1,-4,27,-28,66*
CC(C)CSc1oc(-c2ccco2)nc1S(=O)(=O)c1ccccc1,0,-1,·,21,-16,9
O=C(c1ccco1)N1C(=O)c2cccc3c(S(=O)(=O)N4CCCC4)ccc1c23,0,-5,-10,-173,78*,61*
c1ccc(CNc2nc(NCc3ccccc3)c3ccccc3n2)cc1,-3,-33,·,-24,24,60*

# Source: PubChem BioAssay (several laboratories)
